# In ChEMBL document CHEMBL3988442, “University of Dundee, Small-Polar-MMV Screening Library” (2021):
# Biological target: Sialic acid-binding Ig-like lectin 9 (Homo sapiens) (UniProt Q9Y336)
# Assay: Hs-Siglec9 ALPHAscreen SOP 20170721
# Parameters: scale not given: direction of the effect not stated beside the values
# Settings: 10 µM
# Sequence of Sialic acid-binding Ig-like lectin 9 (Homo sapiens) (Q9Y336 whole entry): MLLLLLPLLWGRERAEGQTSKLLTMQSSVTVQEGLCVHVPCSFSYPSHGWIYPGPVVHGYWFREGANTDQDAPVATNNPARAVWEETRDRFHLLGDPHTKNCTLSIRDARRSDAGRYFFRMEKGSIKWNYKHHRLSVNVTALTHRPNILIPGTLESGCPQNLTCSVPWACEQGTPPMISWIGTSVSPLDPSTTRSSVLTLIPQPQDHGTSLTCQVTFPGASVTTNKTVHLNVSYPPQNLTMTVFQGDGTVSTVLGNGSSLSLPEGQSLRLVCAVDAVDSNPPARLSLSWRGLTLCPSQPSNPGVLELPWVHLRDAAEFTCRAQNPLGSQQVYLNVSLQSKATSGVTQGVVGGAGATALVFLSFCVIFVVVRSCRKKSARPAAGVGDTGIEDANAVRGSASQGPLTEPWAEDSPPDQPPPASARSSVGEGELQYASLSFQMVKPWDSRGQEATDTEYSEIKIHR
row,Compound,Percent Effect [%]
1,COCCn1ccc(NC(=O)Nc2cccnc2)n1,3.76
2,CCN(C(=O)CCCOc1ccccc1F)c1ccncc1,5.73
3,O=C(NC1CC1)[C@@H]1CCO[C@@H]2CCN(C3CCOCC3)C[C@@H]21,5.79
4,Cc1nc(C)n(CC2CCCN(c3ncnc4sccc34)C2)n1 (stereo not given),-5.07
5,Cc1nn(C)c(Cl)c1C1CCCN1C(=O)c1cc(Cl)c[nH]1 (stereo not given),9.97
6,COc1c(C2CCCN2Cc2csc(C(C)C)n2)c(C)nn1C (stereo not given),-3.17
7,CNc1cncc(C2CCCN2Cc2ccccn2)n1 (stereo not given),7.85
8,CC(=O)Nc1nc(C(=O)N2CCCC2Cn2cc(C)cn2)cs1 (stereo not given),17.1
9,O=C(NCCN1CCCCCC1=O)c1ccn(-c2ccc(F)cc2)n1,-9.89
10,O=C(NCCCn1cccn1)N1CCCC1c1ccncc1 (stereo not given),0.781
11,CC(C)c1nnc(NC(=O)NCc2ccnc(N(C)C)c2)s1,-0.716
12,CC(NC(=O)N(C)Cc1ccc(Cl)s1)c1ccccn1 (stereo not given),-0.224
13,CCc1nnc2n1CCN(C(=O)c1cnc3ccccc3n1)C2,28.2
14,O=C(c1ccccc1N1CCOCC1)N1CCCC(n2cccn2)C1 (stereo not given),3.15
15,CSc1ccc(NC(=O)Nc2ccc3c(c2)N(S(C)(=O)=O)CC3)cc1,3.62
16,OCC1CCCN1c1cc(NCCc2c[nH]c3ccccc23)ncn1 (stereo not given),-7.58
17,CC1CCN(C(CNC(=O)CCn2cccn2)c2cccs2)CC1 (stereo not given),10.3
18,CSCC[C@H](N)C(=O)NCc1cc2n(n1)CCCN(C(=O)C1CCC1)C2,1.43
19,COC(=O)c1ccc(N2CCN(C(=O)c3ccncc3)C(C)C2)cc1 (stereo not given),4.75
20,Cc1cccnc1NCCNC(=O)[C@H]1CNC[C@@H](C(=O)N2CCCC2)C1,8.93

row,Compound,Percent Effect [%]
1,Cc1ccccc1CNC(=O)Cc1c(C)nc2cc(=O)[nH]n2c1C,17.4
2,CC(Cn1ccnc1)NC(=O)C1(c2ccc(F)cc2)CC1 (stereo not given),-4.39
3,O=C1NC(c2ccccc2)=N[C@@]12CC[C@@H]1CN(Cc3ccco3)C[C@@H]12,-5.18
4,Cc1nc(CO[C@@H]2CN(Cc3cnn(C)c3)[C@@H]3COC[C@@H]32)cs1,4.76
5,COCC(=O)N1CCC[C@]2(C(=O)N(C)C)CN(c3ccccn3)C[C@@H]2C1,0.562
6,O=C(c1ccc(Br)o1)N1CCCC(n2cncn2)C1 (stereo not given),-6.28
7,CCCOc1ccc(NC(=O)NCCC(=O)N(C)C)cc1Cl,4.95
8,COCCNC(=O)C1(c2ccccc2C)CCOCC1,-1.02
9,O=C(CN1CCN(CC(O)C2CC2)CC1)NCc1ccc(F)cc1 (stereo not given),0.218
10,Cc1cnn(CCNCc2nc(COc3ccc(F)cc3)no2)c1,0.726
11,CN(C)C(=O)Cc1nc(CN2CCn3c(nnc3C3CC3)C2)cs1,3.53
12,CC(C)c1ncc2c(n1)CN(Cc1nc(-c3cccs3)no1)CC2,-6.68
13,Cc1n[nH]cc1CNc1ccc2c(c1)N(C(=O)OC(C)(C)C)CCC2,5.14
14,CCn1cc(N2Cc3nc(N)ncc3C2=O)cn1,-1.51
15,Cc1cccc(-c2ccc(C(=O)NCC(C)(C)C(N)=O)c(=O)[nH]2)c1,17.1
16,CN(C)C(=O)CN1CCCC2(CCN(c3ccsc3)C2=O)C1 (stereo not given),-9.8
17,Cc1nc(N2CCCC2)ncc1-c1cc(O)nc(N2CCCC2)n1,6.18
18,O=C(c1ccc(C2CCCO2)s1)N1CCS(=O)(=O)CC1 (stereo not given),22.7
19,OC(CN1CCN(Cc2nnc(C3CC3)o2)CC1)c1ccccc1 (stereo not given),15.1
20,CC(=O)c1cc(CC(=O)NCc2ccc(CN(C)C)cc2)cs1,9.94

# System: Trypanosoma cruzi
# Assay: Trypanosoma cruzi phosphomannomutase and mannose-1-phosphate guanylyltransferase assay
# Assay type: functional
# Parameters: scale not given: direction of the effect not stated beside the values
# Settings: 10 µM
row,Compound,Percent Effect [%]
1,COCCn1ccc(NC(=O)Nc2cccnc2)n1,2.82
2,CCN(C(=O)CCCOc1ccccc1F)c1ccncc1,5.36
3,O=C(NC1CC1)[C@@H]1CCO[C@@H]2CCN(C3CCOCC3)C[C@@H]21,6.98
4,Cc1nc(C)n(CC2CCCN(c3ncnc4sccc34)C2)n1 (stereo not given),-6.32
5,Cc1nn(C)c(Cl)c1C1CCCN1C(=O)c1cc(Cl)c[nH]1 (stereo not given),-1.79
6,COc1c(C2CCCN2Cc2csc(C(C)C)n2)c(C)nn1C (stereo not given),-8.99
7,CNc1cncc(C2CCCN2Cc2ccccn2)n1 (stereo not given),2.37
8,CC(=O)Nc1nc(C(=O)N2CCCC2Cn2cc(C)cn2)cs1 (stereo not given),-6.76
9,O=C(NCCN1CCCCCC1=O)c1ccn(-c2ccc(F)cc2)n1,-6.51
10,O=C(NCCCn1cccn1)N1CCCC1c1ccncc1 (stereo not given),-6.13
11,CC(C)c1nnc(NC(=O)NCc2ccnc(N(C)C)c2)s1,-2.77
12,CC(NC(=O)N(C)Cc1ccc(Cl)s1)c1ccccn1 (stereo not given),0.308
13,CCc1nnc2n1CCN(C(=O)c1cnc3ccccc3n1)C2,3.79
14,O=C(c1ccccc1N1CCOCC1)N1CCCC(n2cccn2)C1 (stereo not given),-1.98
15,CSc1ccc(NC(=O)Nc2ccc3c(c2)N(S(C)(=O)=O)CC3)cc1,3.06
16,OCC1CCCN1c1cc(NCCc2c[nH]c3ccccc23)ncn1 (stereo not given),-2.15
17,CC1CCN(C(CNC(=O)CCn2cccn2)c2cccs2)CC1 (stereo not given),2.82
18,CSCC[C@H](N)C(=O)NCc1cc2n(n1)CCCN(C(=O)C1CCC1)C2,8.26
19,COC(=O)c1ccc(N2CCN(C(=O)c3ccncc3)C(C)C2)cc1 (stereo not given),4.63
20,Cc1cccnc1NCCNC(=O)[C@H]1CNC[C@@H](C(=O)N2CCCC2)C1,2.38

row,Compound,Percent Effect [%]
1,Cc1ccccc1CNC(=O)Cc1c(C)nc2cc(=O)[nH]n2c1C,4.13
2,CC(Cn1ccnc1)NC(=O)C1(c2ccc(F)cc2)CC1 (stereo not given),2.93
3,O=C1NC(c2ccccc2)=N[C@@]12CC[C@@H]1CN(Cc3ccco3)C[C@@H]12,2.32
4,Cc1nc(CO[C@@H]2CN(Cc3cnn(C)c3)[C@@H]3COC[C@@H]32)cs1,-2.58
5,COCC(=O)N1CCC[C@]2(C(=O)N(C)C)CN(c3ccccn3)C[C@@H]2C1,5.02
6,O=C(c1ccc(Br)o1)N1CCCC(n2cncn2)C1 (stereo not given),-3.6
7,CCCOc1ccc(NC(=O)NCCC(=O)N(C)C)cc1Cl,4.5
8,COCCNC(=O)C1(c2ccccc2C)CCOCC1,-5
9,O=C(CN1CCN(CC(O)C2CC2)CC1)NCc1ccc(F)cc1 (stereo not given),4.83
10,Cc1cnn(CCNCc2nc(COc3ccc(F)cc3)no2)c1,0.94
11,CN(C)C(=O)Cc1nc(CN2CCn3c(nnc3C3CC3)C2)cs1,2.14
12,CC(C)c1ncc2c(n1)CN(Cc1nc(-c3cccs3)no1)CC2,-3.99
13,Cc1n[nH]cc1CNc1ccc2c(c1)N(C(=O)OC(C)(C)C)CCC2,1.08
14,CCn1cc(N2Cc3nc(N)ncc3C2=O)cn1,7.47
15,Cc1cccc(-c2ccc(C(=O)NCC(C)(C)C(N)=O)c(=O)[nH]2)c1,2.92
16,CN(C)C(=O)CN1CCCC2(CCN(c3ccsc3)C2=O)C1 (stereo not given),-5.71
17,Cc1nc(N2CCCC2)ncc1-c1cc(O)nc(N2CCCC2)n1,-4.13
18,O=C(c1ccc(C2CCCO2)s1)N1CCS(=O)(=O)CC1 (stereo not given),9.07
19,OC(CN1CCN(Cc2nnc(C3CC3)o2)CC1)c1ccccc1 (stereo not given),-3.31
20,CC(=O)c1cc(CC(=O)NCc2ccc(CN(C)C)cc2)cs1,6.37
